# According to PubChem BioAssay AID372 (MTDP, 2006):
# Among all 100,000 compounds or so, about 770 (0.77%) were called active. For the sample, actives were picked, then their nearest neighbours and some compounds at random. Values without a mark were called inactive. Rule as the data show it: active = inhibition above about 50%; inactive = the rest.
# Biological target: Gag-Pol polyprotein (Human immunodeficiency virus type 1 group M subtype B (isolate HXB2)) (UniProt P04585)
# Assay: RNase H inhibition, HIV 1 Gag Pol polyprotein, FRET biochemical assay, screening (AID 372)
# Conditions: HIV-1 RT RNase H, FRET RNA/DNA substrate fluorescence; at 10 µM; stronger effect = higher value
row,SMILES,inhibition
1,O=C1NC(=S)N(c2cccc(Cl)c2Cl)C(=O)/C1=C/c1ccc(-c2ccc(C(=O)O)cc2)o1,12%
2,O=C(COc1ccc2ccccc2c1)N1CCN(Cc2ccccc2[N+](=O)[O-])CC1,50% (active)
3,Cc1c(-c2ccc(C=C3C(=O)NC(=O)NC3=O)o2)ccc([N+](=O)[O-])c1C,18%
4,O=C1NC(=O)C(=Cc2ccc(N3CCOCC3)c([N+](=O)[O-])c2)C(=O)N1,0%
5,Cc1ccccc1N1CCN(Cc2ccc(Cl)cc2Cl)CC1,2%
6,CC(=O)OC1CCC2(C)C(=CCC3C4C/C(=C\c5ccc([N+](=O)[O-])cc5)C(=O)C4(C)CCC32)C1 (stereo unspecified),9%
7,O=C(COc1ccc2ccccc2c1)N1CCN(Cc2ccccc2C(F)(F)F)CC1,51% (active)
8,COc1cccc(C=C2C(=O)NC(=O)NC2=O)c1OC,10%
9,Cc1ccc(-c2nn(-c3ccccc3)cc2C=C2C(=O)NC(=S)NC2=O)o1,21%
10,COc1ccc(/C=C2/C(=O)N(c3ccccc3)C(=S)N(c3ccccc3OC)C2=O)c(OC)c1,5%
11,O=C1NC(=S)NC(=O)C1=Cc1ccccc1OS(=O)(=O)c1ccc2ccccc2c1,21%
12,Cc1ccc(C)c(N2CCN(Cc3ccccc3Br)CC2)c1,6%
13,O=C1NC(=O)C(=Cc2cccn2-c2ccc(Br)cc2)C(=O)N1,50% (active)
14,C=CCN1C(=O)NC(=O)/C(=C\c2ccc(O)c(OC)c2)C1=O,0%
15,COc1ccc(Br)cc1CN1CCN(C(=O)COc2ccccc2)CC1,42%
16,O=C1NC(=O)C(=Cc2cn(-c3ccccc3)nc2-c2ccc(F)cc2)C(=O)N1,53% (active)
17,O=C1NC(=O)N(Cc2ccco2)C(=O)/C1=C\c1cn(Cc2ccccc2)c2ccccc12,23%
18,COc1ccc(C=C(C#N)C#N)cc1C,44%
19,Oc1c(I)cc(I)cc1CN1CCN(c2ccccc2F)CC1,8%
20,O=C(COc1ccc([N+](=O)[O-])cc1)Nc1ccc(Br)cc1C(=O)c1ccccc1,49%
21,Cc1cc(-c2ccc(C=C3C(=O)NC(=O)NC3=O)o2)ccc1[N+](=O)[O-],67% (active)
22,Cc1cc(-c2ccc(C=C3C(=O)NC(=S)NC3=O)o2)c(C)c([N+](=O)[O-])c1,27%
23,O=C(COc1ccccc1)Nc1ccc(Cl)cc1C(=O)c1ccccc1,37%
24,CCN(CC)C(=O)c1ccc(NC(C)=O)cc1,9%
25,FC(F)(F)c1ccc(CN2CCN(c3cccc(Cl)c3)CC2)cc1,12%
26,O=C(COc1ccc2ccccc2c1)N1CCN(Cc2ccc(F)cc2)CC1,0%

row,SMILES,inhibition
1,O=c1c2ccccc2nc(-c2ccc(Cl)cc2Cl)n1-c1nccs1,6%
2,N/C(=N\[N+](=O)[O-])N/N=C/c1ccc(-c2ccc(Cl)cc2)o1,6%
3,CSc1ccc(C2C(C#N)=C(N)Oc3c2c(=O)oc2ccccc32)cc1 (stereo unspecified),7%
4,O=C1NC(=S)NC(=O)C1=Cc1ccc(OCc2cccc(C(=O)O)c2)cc1,5%
5,O=C1NC(=S)NC(=O)C1=Cc1ccc(-c2ccc([N+](=O)[O-])cc2Br)o1,56% (active)
6,C=CCN1C(=O)NC(=O)/C(=C/c2ccc(-c3cc([N+](=O)[O-])ccc3Cl)o2)C1=O,22%
7,CN1C(=O)/C(=C\c2cn(Cc3ccccc3)c3ccccc23)C(=O)NC1=S,15%
8,CN1C(=O)C(=Cc2ccc(-c3cccc([N+](=O)[O-])c3)o2)C(=O)N(C)C1=S,21%
9,O=C1NC(=S)N(c2ccccc2)C(=O)/C1=C/c1ccco1,36%
10,CCOC(=O)C1=C(N)OC(C)=C(C(C)=O)C12C(=O)Nc1ccccc12 (stereo unspecified),10%
11,C=CCN1C(=O)/C(=C\c2ccc(-c3cccc(Cl)c3Cl)o2)C(=O)NC1=S,55% (active)
12,CCOc1ccc(C=C2C(=O)NC(=S)NC2=O)cc1,12%
13,Cc1cc([N+](=O)[O-])c(C)cc1-c1ccc(C=C2C(=O)NC(=O)NC2=O)o1,16%
14,O=[N+]([O-])c1ccc(N2CCNCC2)cc1N1CCOCC1,3%
15,Cc1cc(C)cc(N2C(=O)NC(=O)/C(=C\c3cccn3-c3ccccc3)C2=O)c1,28%
16,O=c1c2ccccc2nc(CSc2ncnc3ccccc23)n1-c1ccccc1,16%
17,CCc1ccc(CN2CCN(C(=O)COc3ccc4ccccc4c3)CC2)cc1,19%
18,O=C(Nc1ccc(Cl)cc1C(=O)c1ccccc1)c1ccc([N+](=O)[O-])cc1,16%
19,COc1ccc(CN2CCN(Cc3cccc(OC)c3)CC2)cc1,7%
20,Cc1cc(C=C2C(=O)NC(=O)NC2=O)c(C)n1-c1ccc(Br)cc1,9%
21,Cc1ccc(-c2ccc(C=C3C(=O)NC(=S)NC3=O)o2)cc1[N+](=O)[O-],62% (active)
22,O=C1NC(=S)NC(=O)C1=Cc1ccc(-c2cc(Cl)c([N+](=O)[O-])cc2Cl)o1,50% (active)
23,COc1cc(C)c(C=C(C#N)C#N)cc1C,50% (active)
24,Cc1c(-c2ccc(C=C3C(=O)NC(=S)NC3=O)o2)ccc([N+](=O)[O-])c1C,43%
25,O=[N+]([O-])c1ccccc1CNCCc1ccc(F)cc1,1%
